# According to PubChem BioAssay AID651707 (NMMLSC, 2012):
# Hit rate of the full screen: of about 2,300 compounds, about 170 (7.4%) were called active.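 How the source made its calls: active means over 5% cells positive for green fluorescent reporter, or over 2% positive for both it and APC stain; inactive means the rest, inconclusive results apart.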 Only a sample is shown.
# Assay: fluorescent artefacts in myeloid progenitor cells – cell-based, flow cytometry, GFP/APC, Cherry Pick01, artefact control for AML myeloid differentiation project, confirmation (AID 651707);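 on double positive: share of cells both GFP positive and bound by Mac1 APC antibody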;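 on fluorescence response: range taken on the double positive population between DMSO and positive control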
# Details: ER-HoxA9 myeloid progenitors, no estrogen, GFP autofluorescence flow cytometry, stronger effect = higher value; double positive: measured here: double positive GFP/APC population; fluorescence response: vehicle wells 0%, positive control 100%
SMILES,fluorescence response,double positive [%]
CC(=O)Nc1ccc(S(=O)(=O)Nc2ccc(N3CCCCC3)cc2)cc1,10.5% (active),10.5
COc1ccc(N(CC(=O)NC2CCCCCCC2)S(=O)(=O)c2c(C)nn(C)c2C)cc1,0% (inactive),–
CC(C)c1nc2ccc(C(=O)O)cc2[nH]1,0.4% (inactive),0.4
O=C(Nc1cccc(-c2nc3ncccc3o2)c1)c1ccco1,0.2% (inactive),–
O=C(Cn1cc(-c2nnnn2-c2ccc(Cl)cc2)c(=O)c2ccccc21)c1ccccc1,0% (inactive),–
Fc1cccc(Cl)c1CSc1ccc(-c2ccco2)nn1,0.5% (inactive),0.2
Cc1ccc(OS(=O)Nc2cccc3nccnc23)cc1 (configuration not stated),0% (inactive),–
CCOC(=O)C(C(=O)OCC)C(C#N)c1ccccc1 (configuration not stated),0% (inactive),–
Cc1c(C(=O)OCC(=O)N(CCC#N)c2ccccc2)oc2c1ccc1ccccc12,0% (inactive),–
Cc1ccc(-n2nc3cc(C)c(NC(=O)c4cccnc4)cc3n2)cc1,4.7% (inactive),–
O=C(CN1CCN(C2CCCCC2)CC1)Nc1ccccc1N1CCCCC1,0% (inactive),–
Cc1nn(-c2cc(Cl)ccc2N)c(=O)c2ccccc12,0% (inactive),–
COc1ccccc1CNC(=O)c1cc(-c2cc(Cl)ccc2C)n[nH]1,0% (inactive),–
COc1ccc(C(C(=O)NCc2ccccc2)n2c(=O)c(-c3ccccc3)nc3ccccc32)cc1 (configuration not stated),0.7% (inactive),–
C=CCNc1nnc(SCC(=O)N2CCCCC2)c2ccccc12,0.3% (inactive),–
COC(=O)CN(c1cccc(C(C)=O)c1)S(C)(=O)=O,0% (inactive),–
CCCC(=O)Nc1c(O)c2ccccc2[nH]c1=O,0% (inactive),–
CC(=O)Nc1ccc(S(=O)(=O)Nc2ccc(N3CCOCC3)c(F)c2)cc1,0.8% (inactive),0.2
CC1=C(C(N)=O)C(c2ccc3c(c2)OCO3)n2nc(-c3cccc(C)c3)nc2N1 (configuration not stated),0% (inactive),–
CNc1nc(=O)n(C2CCCO2)cc1C (configuration not stated),0% (inactive),–
COc1cc(/C=C2/SC(=S)N(Cc3ccccc3)C2=O)cc(OC)c1O,97.2% (active),–
CCOc1ccc(NC(=O)CSc2nc3c(c(=O)n2-c2ccccc2OC)SCC3)cc1,0.5% (inactive),–
CN(C(=O)c1cccc([N+](=O)[O-])c1)c1ccccc1C(=O)NCc1ccccc1,0.4% (inactive),–
CC(CNc1ccc([N+](=O)[O-])cc1)NC(=O)c1ccccc1Br (configuration not stated),0.4% (inactive),–
CC(C)(C)OC(=O)CNC(=O)c1[nH]cnc1C(=O)N[C@@H](Cc1ccccc1)C(=O)OCc1ccccc1,0% (inactive),–
O=C(NC(=O)c1ccccc1)Nc1ccccc1O,1.3% (inactive),–

SMILES,fluorescence response,double positive [%]
Cc1ccc(-c2nc(C#N)c(NCCCn3ccnc3)o2)cc1,0.3% (inactive),–
Cn1c2ccccc2c2cc(/C=C(\NC(=O)c3ccccc3)C(=O)NCC(=O)O)ccc21,0% (inactive),–
CC(C)C(=O)N1CCN(c2nc(-c3ccccc3)c3c(c2C#N)CC(C)(C)OC3)CC1,0% (inactive),–
COc1cccc(NC(=S)NCc2ccccn2)c1,0.3% (inactive),–
Cc1cc(NC(=O)CSc2nc(C(C)C)nc3sc4c(c23)CCC(C)C4)no1 (configuration not stated),1.4% (inactive),–
COCCCn1c(=O)/c(=C/c2ccccc2OC(C)C)s/c1=C(\C#N)C(=O)Nc1ccc(C(=O)O)cc1,0% (inactive),–
O=c1oc2ccccc2cc1-c1csc(Nc2ccc(O)cc2)n1,55.3% (active),–
Cc1cc(C)c(-c2csc(NC(=O)CCCc3nc4ccccc4c(=O)[nH]3)n2)c(C)c1,2.2% (inactive),–
Cc1ccc2nc(-c3ccccn3)cc(C(=O)Nc3ccc4c(c3)OCO4)c2c1,0% (inactive),–
CCOC(=O)CC(=O)CSc1nc(-c2ccccc2)cc(-c2ccc(Cl)cc2)c1C#N,0% (inactive),–
O=C(CN(c1ccccc1)S(=O)(=O)c1ccc(Cl)cc1)Nc1ccccc1C(=O)N1CCCC1,0% (inactive),–
O=S(=O)(NCc1cccnc1)c1ccc(Cl)nc1,0.4% (inactive),–
O=C(CCCN1C(=O)CCC1=O)Nc1ccc(Cl)c(C(F)(F)F)c1,0% (inactive),–
COc1ccc2nc(N3CCN(C(=O)c4ccc([N+](=O)[O-])o4)CC3)sc2c1,0% (inactive),–
COc1ccc(-c2ccc(OC(=O)NC3CCS(=O)(=O)C3)cc2)cc1 (configuration not stated),0.7% (inactive),0.4
CC(C)CC(COCc1ccc(Cl)cc1)N1CCN(C(=O)c2ccc(C(F)(F)F)cc2)CCC1=O (configuration not stated),0% (inactive),–
COc1cc(/C=C(\C#N)c2nc3ccccc3[nH]2)ccc1O,36.7% (active),–
CC1(C)CC(=O)C2=C(C1)Nc1cc(C(=O)c3ccccc3)ccc1NC2c1ccccn1 (configuration not stated),0.4% (inactive),–
O[C@H]1CN(Cc2cccs2)[C@@H](c2ccc(Cl)cc2)C[C@@H]1n1cc(C2CC2)nn1,0% (inactive),–
CC(C)OC(=O)CN1C(=O)C(=O)c2ccccc21,0.5% (inactive),–
COc1ccccc1N1CCN(C(=O)c2cc(-c3ccc(Br)cc3)on2)CC1,0.3% (inactive),–
Cc1ccc(C)c(S(=O)(=O)N2CCN(c3ncnc4sccc34)CC2)c1,0% (inactive),–
CCC1CCCCN1CCCNC(=O)Cn1nc(-c2ccccc2)ccc1=O (configuration not stated),0% (inactive),–
Cn1c(CNC(=O)c2ccccc2F)nnc1SCc1ccc(F)cc1,0% (inactive),–
O=C1c2ccccc2C(=O)N1Cc1cc(-c2ccccc2Cl)no1,0% (inactive),–
C/C(=C\c1ccccc1)C1NC(=O)c2c(sc3c2CCCC3)N1 (configuration not stated),0% (inactive),–

SMILES,fluorescence response,double positive [%]
O[C@H]1C[C@H](c2ccc(Cl)cc2)N(Cc2cccs2)C[C@@H]1n1cc(C2CC2)nn1,0.5% (inactive),–
CC(=O)N1c2ccc(S(=O)(=O)N3CCCC(C(=O)Nc4cccc(F)c4)C3)cc2CC1C (configuration not stated),0% (inactive),–
CCc1c(C)sc(NC(=O)c2cccs2)c1C(N)=O,0% (inactive),–
CC(C)CNC(=O)COC(=O)/C=C/c1ccccc1[N+](=O)[O-],0% (inactive),–
O=S(=O)(c1ccc(Br)cc1)c1nc(-c2ccccc2)oc1NCc1cccnc1,1.5% (inactive),–
CCOC(=O)c1c(-c2ccc(C)cc2)csc1/N=C(\C)C1=C(O)c2ccccc2C1=O,0% (inactive),–
COc1cc(N=Cc2c(O)[nH]c3ccccc23)cc(OC)c1OC,0% (inactive),–
Cc1cc(C)c(S(=O)(=O)NCC2CCC(C(=O)NCc3ccc4c(c3)OCO4)CC2)c(C)c1 (configuration not stated),0.2% (inactive),–
O=C(NCC1CCCCC1)NCC1CCCCC1,0.2% (inactive),–
CN1OC(COC(=O)c2ccc(Cl)cc2)CC1c1ccccc1 (configuration not stated),0.3% (inactive),–
Cc1ccc(Nc2cc(C)nc3c(C)ccc([N+](=O)[O-])c23)cc1,6.7% (active),–
Cc1nn(-c2ncccn2)c2c1C(=O)CC(C)(C)C2Br (configuration not stated),0% (inactive),–
Cc1ccc(C(=O)NC2CCCC(C)C2C)cc1S(=O)(=O)N1CCCCC1 (configuration not stated),0% (inactive),–
O=C(Nc1cccc2ncccc12)c1ccc(-c2ccc(Cl)cc2Cl)o1,0.6% (inactive),–
Cc1cccc(OCC(O)CN2CCN(CCN3C(=O)c4cccc5cccc(c45)C3=O)CC2)c1C (configuration not stated),0% (inactive),–
CCOC(=O)c1c(-c2ccccc2)oc2ccc(OCC(=O)NN)cc12,0% (inactive),–
Cc1ccc2c(c1)C1C[N+](C)(CC(=O)c3ccccc3)CCC1N2C(=O)c1ccccc1Cl (configuration not stated),0% (inactive),–
CCN(CC)c1ccc(/C=N/NC(=O)CNC(=O)c2cccs2)cc1,0% (inactive),–
Cc1nc(C)c(-c2nnc(-c3cccc(S(=O)(=O)N(C)C)c3)o2)cc1C(=O)NN,0.7% (inactive),–
CCCCSc1nc2c(c(=O)n1CC)SC(C)C2 (configuration not stated),0% (inactive),–
O=C(Nc1ccccc1N1CCN(c2ccccc2)CC1)c1cccc(F)c1,0% (inactive),–
Cc1cc(C)n(C(=O)c2ccc(C)c(S(=O)(=O)N3CCOCC3)c2)n1,2.3% (inactive),–
Cc1cccc(C)c1NC(=O)CCS(=O)(=O)c1cccc2nsnc12,0% (inactive),–
CCN(CC)CC(=O)c1c[nH]c2ccc(OC)cc12,0.3% (inactive),–
N#CC1=C(N)Oc2c(sc3ccccc23)C1c1ccco1 (configuration not stated),0% (inactive),–
CCOC(=O)c1c(-c2cccc(C)c2)csc1NC(=O)c1c(-c2ccccc2)noc1C,0% (inactive),–

SMILES,fluorescence response,double positive [%]
COc1ccc(C(=O)N(Cc2ccccc2)c2ccc(C)cc2)cc1S(=O)(=O)N1CCOCC1,1.5% (inactive),–
CCOc1ccc(C(=O)Nc2ccc(S(=O)(=O)NCC3CCCO3)cc2)cc1OCC (configuration not stated),0.3% (inactive),–
CC1CCCC(NC(=O)CN2CCN(Cc3ccc(Cl)cc3)C2=O)C1C (configuration not stated),0% (inactive),–
O=C(NCCN=C1NS(=O)(=O)c2ccccc21)c1ccc(S(=O)(=O)N2CCOCC2)cc1,4.3% (inactive),–
Cc1ccc2c(c1)c1ncn(Cc3ccc(F)cc3)c(=O)c1n2C,0% (inactive),–
Nc1ccc2nc3c(=O)[nH]c(=S)[nH]c3nc2c1,0% (inactive),–
COc1ccc(C2CC(c3cccc(OC)c3)=NN2c2ccc(S(N)(=O)=O)cc2)cc1 (configuration not stated),0.5% (inactive),–
O=C(CN1C(=O)NC(Cc2c[nH]c3ccccc23)C1=O)Nc1ccccc1C(F)(F)F (configuration not stated),0% (inactive),–
Nc1nc(Nc2ccccc2F)nc(NC2CCCCC2)c1[N+](=O)[O-],0% (inactive),–
CN1CCC(CN)(N2CCN(c3ccccc3)CC2)CC1,0.6% (inactive),–
CNC[C@H]1Oc2c(NC(=O)C3CCCCC3)cccc2C(=O)N([C@H](C)CO)C[C@@H]1C,0% (inactive),–
COc1ccc(-c2nnc(SCC(=O)c3cccs3)o2)c(OC)c1,3.4% (inactive),–
COc1ccc(S(=O)(=O)N2CCC(C(=O)N3CCc4ccccc4C3)CC2)cc1OC,0% (inactive),–
CSc1nnc(-c2ccncc2)n1CCCN1CCCC1=O,0% (inactive),–
CN(C(=O)CSc1nnc(C2CC2)n1C)C1CCCc2ccccc21 (configuration not stated),0% (inactive),–
CCN(CC)C(=O)CSC(Nc1cccc(F)c1)=C(C#N)C#N,7.7% (active),–
CC#CC[N+](C)(C)CCCCCC,0% (inactive),–
N#C/C(=C/c1ccc(N2CCCCC2)o1)C(=O)NCCc1c[nH]c2ccccc12,64.7% (active),–
Cc1cccc(-n2c(SCC(=O)Nc3cccc(S(=O)(=O)NC4=NCCCCC4)c3)nc3ccccc3c2=O)c1C,0% (inactive),–
CCc1noc(C)c1C(=O)Nc1nc(-c2ccccc2)cs1,1% (inactive),–
COc1ccccc1NC(=O)c1cc(Cl)nnc1Cl,0.6% (inactive),–
Clc1ccc(-c2nnc(SCc3nc4ccccc4s3)o2)cc1,0% (inactive),–
COc1cccc(NC(=O)[C@H](Cc2c[nH]c3ccccc23)NC(=O)[C@@H]2Cc3ccccc3CN2)c1,0.6% (inactive),–
CCOC(=O)C1=C(CN2CCc3ccccc32)NC(=O)NC1c1cccc([N+](=O)[O-])c1 (configuration not stated),0% (inactive),–
